Source: PubChem BioAssay (National Center for Advancing Translational Sciences (NCATS))
Sampled rows, rich in hits. Any-hit rate of the full collection: about 3.3%.
AmpC no deterg: blocks E. coli AmpC beta-lactamase in detergent-free assay | P00811 | AmpC nitrocefin hydrolysis, absorbance 480 nm, 0.0001% Triton | Potency, µM (titrated, usually from 57.1 µM), actives largely listed as inhibitors | 330,000 compounds, 0.52% hits | AID 485341; further: nearly all actives have a fitted effect of over 20% in size
Target sequence (P00811 whole entry, looked up): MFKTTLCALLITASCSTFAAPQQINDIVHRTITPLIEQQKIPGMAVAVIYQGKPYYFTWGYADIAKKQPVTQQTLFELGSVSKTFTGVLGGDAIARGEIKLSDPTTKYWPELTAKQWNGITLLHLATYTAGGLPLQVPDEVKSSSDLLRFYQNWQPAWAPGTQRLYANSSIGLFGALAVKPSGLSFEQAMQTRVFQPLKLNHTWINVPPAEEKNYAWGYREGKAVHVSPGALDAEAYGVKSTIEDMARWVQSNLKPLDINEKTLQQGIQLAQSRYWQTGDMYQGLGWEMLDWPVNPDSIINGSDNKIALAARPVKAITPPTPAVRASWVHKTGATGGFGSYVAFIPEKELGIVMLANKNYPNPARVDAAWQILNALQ
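AmpC (5.3 nM in the dispensed reagent) in 20 mM phosphate pH 7.0 with 0.01% (detergent screen) or 0.0001% Triton X-100 was preincubated with compounds for 15 min at room temperature. Nitrocefin was then added from an 800 uM solution, and hydrolysis was followed at 480 nm.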
AmpC detergent: blocks E. coli AmpC beta-lactamase in detergent assay. Potency, µM (titrated, usually from 114 µM), most hits filed as inhibitors. 370,000 compounds, 0.041% hits. AmpC hydrolysis of nitrocefin, absorbance 480 nm, 0.01% Triton; further: nearly all actives have a fitted effect of over 25% in size
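20 mM phosphate pH 7.0 + 0.01% (detergent screen) or 0.0001% Triton X-100; 5.3 nM AmpC reagent; cpd preinc 15 min RT; nitrocefin (800 uM stock) to start; A480 q20 s × 4 min; Activity was normalised to no-enzyme and no-compound control wells.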
Sm TGR block: inhibitors of Schistosoma mansoni thioredoxin glutathione reductase; Q962Y6; Potency, µM (series often up to 114 µM), most hits filed as inhibitors; purified TGR, DTNB reduction, TNB absorbance 405 nm; 360,000 compounds, 3% hits; further: nearly all actives have a fitted effect of over 60% in size
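First, TGR (20 nM dispensed) and NADPH were mixed with compound. Second, a 15 min room-temperature incubation followed. Third, further NADPH and then DTNB were added to start the reaction. Finally, TNB absorbance was monitored kinetically.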
Each line names hits and unclear results; the compound was inactive in the other large screens. The call rests on the fitted dose curve; in most records, active means well fitted curve in the direction sought with a large enough effect; inconclusive means small, poorly fitted or top-dose-only effect, or another doubt; inactive means no such curve, though single readings can be large; an effect the other way counts as inactive or inconclusive.

COc1ccc2occ(CC(=O)Nc3ccc(S(=O)(=O)Nc4nc(C)cc(C)n4)cc3)c2c1	none (no result: AmpC no deterg)
CCc1ccc(CCC(=O)Nc2nnc(C)s2)o1	Sm TGR block inconclusive
CC(=O)N1CN(CCCn2ccnc2)Cc2c1sc1c2CCCC1	AmpC detergent inconclusive
O=C(CN(C(=O)c1csnn1)c1ccccc1Cl)NC1CCCCC1	none
Cc1nc(CNC(=O)CC2C(=O)NCCN2Cc2cccc(Oc3ccccc3)c2)cs1 (configuration not stated)	Sm TGR block inconclusive
CCN1CCN(Cc2c(O)ccc3c2O/C(=C\c2ccc(C)cc2)C3=O)CC1	Sm TGR block inconclusive
CCSC1=N/C(=C\c2cccnc2)C(=O)N1c1ccccc1	none
Cc1cccc(Cc2c(C)nc3nc(SCC(=O)NCc4ccco4)nn3c2C)c1	Sm TGR block 35µM
CC(=O)n1cc([C@H]2C=C(C(=O)Nc3ccccc3)O[C@@H](OCCCCO)C2)c2ccccc21	none
Cc1ccc(-c2nc(CS(=O)CC(=O)NCc3ccccc3)c(C)o2)cc1 (configuration not stated)	AmpC detergent inconclusive, Sm TGR block 40µM
Cc1cc(C(=O)NNS(=O)(=O)c2ccc(C(C)(C)C)cc2)nn1C(C)(C)C	none
OCCN1CCN(C(c2ccccc2Cl)c2sc3nc(-c4ccco4)nn3c2O)CC1 (configuration not stated)	none (no result: AmpC no deterg)
COc1ccc(NS(=O)(=O)c2ccc(N3CCOCC3)c(N)c2)cc1	Sm TGR block inconclusive
O=C(NC(N1CCOCC1)C(Cl)(Cl)Cl)c1ccccc1Cl (configuration not stated)	AmpC detergent inconclusive, Sm TGR block 20µM
O=C(CSc1nnnn1-c1ccc(Cl)cc1)NC(=O)Nc1ccc2c(c1)OCCO2	AmpC no deterg inconclusive, AmpC detergent inconclusive
Cc1cc(C(=O)CCl)c(C)n1CCc1ccc(F)cc1	Sm TGR block 2.51µM
COc1ccc(C2=CC(c3ccc(F)cc3)n3nnnc3N2)cc1 (configuration not stated)	AmpC detergent inconclusive
Cc1ccc(-c2nn(-c3cccc(F)c3)cc2CN(Cc2nccn2C)C(C)C)o1	Sm TGR block 20µM
COc1ccc(S(=O)(=O)NCC(c2cccs2)S(=O)(=O)c2ccc(C)cc2)cc1F (configuration not stated)	Sm TGR block inconclusive (no result: AmpC no deterg)
CCOc1ccc(C2CC(=O)n3nc(-c4ccc(C)cc4)nc3S2)cc1 (configuration not stated)	none (no result: AmpC no deterg)
COc1cccc(NC(=O)CCC2CCN(C(=O)c3cncs3)CC2)c1	none
CCNC(=O)/C(=C/c1ccco1)NC(=O)/C=C/c1ccccc1	Sm TGR block 39.8µM
Cc1ccc(C)c(C(=O)C(C)OC(=O)CN2C(=O)NC3(CC(C)CC(C)(C)C3)C2=O)c1 (configuration not stated)	AmpC detergent inconclusive
O=C(Nc1nnc(-c2ccco2)s1)C1CC1	AmpC detergent inconclusive, Sm TGR block 45µM
CN(C)c1ccc(C(=O)OCC#CCSc2nnc(-c3cccc4ccccc34)o2)cc1	none
